High-throughput results (PubChem BioAssay)
MsrA act – bovine methionine sulfoxide reductase A activation; AID 602163; activation, % at 10.6 µM; purified bovine MsrA, absorbance read-out; 360,000 compounds, 0.3% hits; in the data active = activation above about 7.5%
MsrA inh – inhibitors of bovine MsrA | purified bovine MsrA, absorbance read-out | inhibition, % at 15.5 µM | 360,000 compounds, 0.75% hits | AID 651718
rCAG binder – molecules binding r(CAG) RNA repeats; 370,000 compounds, 1.3% hits; AID 651821; inhibition, % at 3 µM; r(CAG) RNA repeat, TO-PRO-1 dye displacement fluorescence;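 active = inhibition above the plate cutoff, the mean of all test compounds on that plate plus 3 SD, cut at about 35% in these data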;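 also: higher means more dye released from RNA so lower well fluorescence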
sPLA2-III inh – Blocks human group III sPLA2 activity; Q9NZ20; QFRET BODIPY PC-A2 liposome hydrolysis, fluorescence; inhibition, % at 12.2 µM; 370,000 compounds, 0.56% hits;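 active = inhibition above mean plus 3 SD of compounds lying within the high and low control bounds, cut at about 19% in these data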
Target sequence (Q9NZ20 whole entry, looked up): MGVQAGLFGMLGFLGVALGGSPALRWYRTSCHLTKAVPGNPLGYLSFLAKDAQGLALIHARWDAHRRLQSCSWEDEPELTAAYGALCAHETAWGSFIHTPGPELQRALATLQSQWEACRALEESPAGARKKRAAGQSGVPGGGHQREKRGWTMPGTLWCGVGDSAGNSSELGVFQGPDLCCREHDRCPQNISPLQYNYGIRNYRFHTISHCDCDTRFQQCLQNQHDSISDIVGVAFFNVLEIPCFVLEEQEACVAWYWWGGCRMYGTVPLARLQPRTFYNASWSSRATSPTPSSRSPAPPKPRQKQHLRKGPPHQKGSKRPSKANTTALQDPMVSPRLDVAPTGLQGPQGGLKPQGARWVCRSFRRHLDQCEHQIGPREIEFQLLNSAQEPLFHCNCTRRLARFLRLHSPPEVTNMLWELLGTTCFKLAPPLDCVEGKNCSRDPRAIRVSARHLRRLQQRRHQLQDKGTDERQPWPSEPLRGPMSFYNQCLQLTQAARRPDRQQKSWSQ
MsrA inh confirm – confirmation of bovine MsrA inhibitors. purified bovine MsrA, absorbance read-out. 2,300 compounds, 41% hits. AID 651822. shares compounds with MsrA inh. inhibition, % at 15.5 µM;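 also: coupled to thioredoxin reductase with NADPH and selenocystamine and DMSO as substrate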
rCAG binder conf – r(CAG) RNA repeat binding, confirmation | shares compounds with rCAG binder | TO-PRO-1 dye displacement fluorescence | inhibition, % at 3 µM | 4,300 compounds, 70% hits | AID 652065;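 active = inhibition above a per-plate cutoff, the mean inhibition of sample wells plus 3 SD, cut at about 35% in these data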;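 also: loss of TO-PRO-1 fluorescence as compound displaces dye from 1x1 AA loop RNA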
DNA CAG counter – disrupts DNA CAG TO-PRO-1 complex, flagging rCAG hits; shares compounds with rCAG binder; d(CAG) DNA oligo TO-PRO-1 dye displacement, fluorescence; inhibition, % at 3 µM; 4,300 compounds, 94% hits;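 active = inhibition above its plate's cutoff, the mean test-well inhibition plus 3 SD, cut at about 4.8% in these data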;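 also: hits displace the dye from DNA and so lower well fluorescence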
Each line names hits and unclear results; the compound was inactive in the other large screens (follow-up assays come after a bar, where shown). This is a sample that favours compounds with a hit; in the whole collection about 2.8% have one here. Rule as the data show it, unless noted: active = inhibition above about 4.5%; inactive = the rest.

COC(=O)c1c(-c2ccco2)csc1NC(=O)C1CC=CCC1C(=O)O (configuration not stated)	none
O=C(O)c1ccc(Nc2nc(-c3ccccc3)nc3ccccc23)cc1	MsrA inh 6.0, rCAG binder 36.6 | MsrA inh confirm inactive | rCAG binder conf inactive | DNA CAG counter 5.5
O=C(Nc1ccc(C(=O)O)cc1)/C(=C\C=C\c1ccccc1)NC(=O)c1ccccc1Br	MsrA inh 8.7, rCAG binder 53.7 | MsrA inh confirm 6.4 | rCAG binder conf 35.4 | DNA CAG counter 11.5
O=C(CCN1C(=O)S/C(=C/c2ccccc2)C1=O)Nc1ccc(O)c(C(=O)O)c1	MsrA inh 6.5, rCAG binder 56.5 | MsrA inh confirm inactive | rCAG binder conf 39.6 | DNA CAG counter 14.4
C=CCOc1ccc(/C=C\c2nc(O)c([N+](=O)[O-])c(=O)[nH]2)cc1OC	none (no result: MsrA inh, rCAG binder, sPLA2-III inh)
O=C(Nc1cccc(C(=O)O)c1)/C(=C\c1ccc2c(c1)OCO2)NC(=O)c1ccc(Br)cc1	MsrA inh 6.1, rCAG binder 42.7 | MsrA inh confirm inactive | rCAG binder conf inactive | DNA CAG counter 6.9
O=C(NC1CC2CCCC(C1)N2C(=O)Nc1ccccc1)c1ccccc1 (configuration not stated)	none
COc1ccc(-c2nc3ncccc3o2)cc1NC(=O)c1cccs1	none
Cc1ccc(-n2ccc(=O)c(C(=O)Nc3ccc(S(=O)(=O)Nc4onc(C)c4C)cc3)n2)cc1	MsrA inh 4.8, rCAG binder 59.1 | MsrA inh confirm inactive | rCAG binder conf 46.3 | DNA CAG counter 15.9
O=C(NC1CCCCN(Cc2cccc(Cl)c2)C1=O)c1ccc(-c2ccccc2)cc1 (configuration not stated)	none (no result: MsrA act, MsrA inh)
COc1cc2c(cc1OC)C(c1ccc(N(C)C)cc1)NCC2 (configuration not stated)	none
Cc1cc(Cl)ccc1OCc1nc(-c2ccc(O)cc2)n[nH]1	none
O=C(Cn1sc2ccccc2c1=O)NC12CC3CC(CC(C3)C1)C2	none (no result: MsrA inh, rCAG binder, sPLA2-III inh)
CC(=O)N1c2ccccc2C(C)CC12CCCCC2 (configuration not stated)	none
O=C(CC1=NCCNC(c2ccccc2)C1)c1ccccc1O (configuration not stated)	none
O=C(Nc1nnc(-c2ccc(F)cc2)s1)c1ccco1	none
N#C/C(=N\Nc1ccc(S(=O)(=O)N2CCOCC2)cc1)C(N)=S	none
O=C(Nc1ccc(C(=O)O)cc1)/C(=C\C=C\c1ccccc1)NC(=O)c1cccc(Br)c1	MsrA inh 5.2, rCAG binder 78.0 | MsrA inh confirm 4.6 | rCAG binder conf 80.0 | DNA CAG counter 51.5
O=C(O)CC1S/C(=N/N=C/c2ccc(-c3ccc(Cl)c([N+](=O)[O-])c3)o2)NC1=O (configuration not stated)	MsrA inh 5.4, rCAG binder 35.1 | MsrA inh confirm inactive | rCAG binder conf inactive | DNA CAG counter 8.0
O=C(O)CC1S/C(=N/N=C/c2ccc(-c3ccc(Cl)cc3[N+](=O)[O-])o2)NC1=O (configuration not stated)	MsrA inh 4.9, rCAG binder 43.0 | MsrA inh confirm 5.8 | rCAG binder conf inactive | DNA CAG counter 6.6
Cc1ccc(-n2c(=S)sc3c(=O)n(-c4ccc(F)cc4)c(SCC(=O)O)nc32)cc1C	MsrA inh 5.3, rCAG binder 35.5 | MsrA inh confirm inactive | rCAG binder conf inactive | DNA CAG counter 6.4
CCOC(=O)N1CCN(C(=O)COC(=O)C2CCN(S(=O)(=O)c3ccc(C)c(C)c3)CC2)CC1	none
COc1ccc(-c2csc(NC(C)c3nc4cc(C(F)(F)F)ccc4n3CCOCCO)n2)cc1 (configuration not stated)	none
COc1ccc(/C=C/C(=O)Nc2c(C(=O)O)[nH]c3ccccc23)cc1OC	MsrA inh 5.6, rCAG binder 38.1 | MsrA inh confirm inactive | rCAG binder conf inactive | DNA CAG counter 7.0
COc1cc(/C=N/NC(=O)[C@H](Cc2c[nH]c3ccccc23)NC(=O)OCC(C)C)cc([N+](=O)[O-])c1O	MsrA inh 6.4, rCAG binder 70.2 | MsrA inh confirm inactive | rCAG binder conf 48.0 | DNA CAG counter 16.9
CCOc1cc(/C=C(/C#N)c2ccc(F)cc2)ccc1OCc1ccc(C(=O)O)o1	MsrA inh 6.7, rCAG binder 69.4 | MsrA inh confirm inactive | rCAG binder conf 68.2 | DNA CAG counter 28.6
CCSc1nc(N)nc(-c2cccs2)c1C#N	none
CS/C(Nc1cc(Cl)ccc1Cl)=C(/C#N)C(=O)c1ccco1	MsrA inh 5.0, rCAG binder 47.4 | MsrA inh confirm inactive | rCAG binder conf inactive | DNA CAG counter 5.7
CC(C)(C)c1ccc(NC(=O)C2=CC=CN3CCS(=O)(=O)N=C23)cc1	none
Cc1[nH]n(-c2ccccc2)c(=O)c1C=Nc1ccc(S(=O)(=O)Nc2nccs2)cc1	MsrA inh 5.7, rCAG binder 43.3 | MsrA inh confirm inactive | rCAG binder conf 41.4 | DNA CAG counter 12.9
CC1(C)CC(=O)C=C(Nc2ccccc2NC(=O)c2ccc(F)cc2F)C1	none (no result: MsrA act, MsrA inh)
CO[C@H]1C=CO[C@@]2(C)Oc3c(C)c(O)c4c(O)c(c(C=NN5CCN(C)CC5)c(O)c4c3C2=O)NC(=O)C(C)=CC=C[C@H](C)[C@H](O)[C@@H](C)[C@@H](O)[C@@H](C)[C@H](OC(C)=O)[C@@H]1C	MsrA inh 5.4, rCAG binder 77.5 | MsrA inh confirm inactive | rCAG binder conf 78.7 | DNA CAG counter 48.9
O=C(N=Nc1c(O)[nH]c2ccccc12)c1ccccc1NS(=O)(=O)c1cccs1	MsrA inh 4.8, rCAG binder 64.8 | MsrA inh confirm inactive | rCAG binder conf 41.1 | DNA CAG counter 15.2
Cc1cc(=O)[nH]c(SCC(=O)Nc2cccc3ccccc23)c1C#N	none (no result: MsrA inh, rCAG binder, sPLA2-III inh)
C=CCc1cccc(/C=N/NC(=O)CNc2ccccc2)c1O	none
COc1ccc(S(=O)(=O)N2CCOCC2)cc1NC(=O)COC(=O)c1[nH]c(C)c(C(C)=O)c1C	none
CS(=O)(=O)c1ccc(-c2nnc(NC(=O)c3ccc(S(=O)(=O)N4CCCC4)cc3)o2)cc1	MsrA inh 5.1, rCAG binder 35.8 | MsrA inh confirm inactive | rCAG binder conf inactive | DNA CAG counter 4.7
O=C(c1ccc(-c2nc3ccccc3s2)o1)N1CCN(c2ccccc2O)CC1	none
O=C(CCN1C(=O)S/C(=C\c2ccccc2)C1=O)Nc1ccc(O)cc1C(=O)O	MsrA inh 4.8, rCAG binder 46.4 | MsrA inh confirm inactive | rCAG binder conf inactive | DNA CAG counter 8.4
O=C(CN(C(=O)CCC(=O)Nc1nccs1)c1cccc(F)c1)NCc1ccc(F)cc1	none
O=C(CN1C(=O)S/C(=C\c2cccs2)C1=O)Nc1ccc(O)cc1C(=O)O	MsrA inh 5.1, rCAG binder 68.2 | MsrA inh confirm inactive | rCAG binder conf 48.7 | DNA CAG counter 15.3
O=C(CNC(=O)C12CC3CC(CC(C3)C1)C2)Nc1ncccc1O	none
